ATXN2 expr inh = Primary qHTS for Inhibitors of ATXN expression; Potency, µM (top dose mostly 57 µM), inactives show top-dose activity change, negative = inhibition, most hits filed as inhibitors; hit rate 0.72% among 360,000; HEK-293 ATXN2-luciferase reporter, luminescence, 24 h; also: % is scaled to controls: 0 for no effect and ±100 for the full control effect; nearly all actives have a fitted effect of over 55% in size
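qHTS (up to 57 uM final) was run with 24 h compound exposure of reporter cells at 37 °C. Each well was multiplexed: SteadyGlo luminescence measured ATXN2-luciferase expression after a fluorogenic Gly-Phe-AFC viability readout (25 uM final).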
TGFb SMAD3 inh = qHTS for Inhibitors of TGF-b; Potency, µM (doses to about 46.1 µM), without a hit: at the top dose activity, negative = inhibition, actives largely listed as inhibitors; hit rate 1.2% among 410,000; HepG2 CAGA-GFP TGF-b/SMAD3 reporter, GFP fluorescence, 18 h; TGF-beta stimulated, 500 pg/mL final; also: % is scaled to controls: 0 for no effect and ±100 for the full control effect; nearly all actives have a fitted effect of over 65% in size
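Cell-based qHTS in HEPG2 carrying a CAGA-GFP Smad reporter; compounds added before 500 pg/mL final TGF-beta, 18 h incubation at 37 degrees C, GFP fluorescence quantified per cell by imaging cytometry.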
HepG2 tox-1 = qHTS for Inhibitors of TGF-b: Cytotox Counterscreen; HepG2 CAGA-GFP viability, ATP luminescence, 18 h; Potency, µM (top dose mostly 46.1 µM), for inactives: at the highest dose activity change, negative = cytotoxicity, usual class: cytotoxic; AID 588856, 2011; hit rate 0.76% among 410,000
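CellTiter-Glo luminescence gave cytotoxicity after 18 hours at 37 degrees C. The cells were HepG2 CAGA-GFP in 1% FBS DMEM, stimulated with 500 pg/mL TGF-beta after compound addition. %Activity was normalised to no-cell wells (complete cell-killing) and DMSO (no toxicity), and curves were fitted and classified.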
S2 tox = Viability Counterscreen for Primary qHTS for Inhibitors of ATXN expression; S2 cells (HEK-293 line with an ATXN2-luciferase reporter) viability, CellTiter-Fluor protease fluorescence, 24 h; Potency, µM (titrated, usually from 56.7 µM), actives largely listed as cytotoxic; hit rate 0.49% among 400,000; also: nearly all actives have a fitted effect of over 40% in size
TGFb confirm = qHTS for Inhibitors of TGF-b: Confirmation of Cherry Picks; hit rate 63% among 1,600; Potency, µM (doses to about 46.1 µM), for the others: at the top dose activity, negative = inhibition, hits mostly inhibitors; HepG2 CAGA-GFP TGF-b reporter, GFP fluorescence, 18 h; cells stimulated with TGF-beta, 500 pg/mL; AID 720534, 2013; shares compounds with TGFb SMAD3 inh; also: % is scaled to controls: 0 for no effect and ±100 for the full control effect; nearly all actives have a fitted effect of over 65% in size
HepG2 tox-2 = qHTS for Inhibitors of TGF-b: Cytotox Counterscreen for Cherry Picks; Potency, µM (doses to about 46.1 µM), inactives show top-dose activity, negative = cytotoxicity, actives largely listed as inhibitors; hit rate 27% among 1,600; shares compounds with TGFb SMAD3 inh; HepG2 CAGA-GFP viability, ATP luminescence, 18 h; cells stimulated with TGF-beta, 500 pg/mL; also: % is scaled to controls: 0 for no effect and ±100 for the full control effect; nearly all actives have a fitted effect of over 70% in size
TGFb CCL64 inh = qHTS for Inhibitors of TGF-b: CCL64 Cells Orthogonal Assay for Cherry Picks | Potency, µM (titrated, usually from 46.1 µM), for the others: top-dose activity, negative = inhibition, usual class: inhibitors | AID 720536, 2013 | shares compounds with TGFb SMAD3 inh | hit rate 41% among 1,600 | CCL64 CAGA-GFP reporter, TGF-b stimulated, GFP fluorescence, 18 h; also: nearly all actives have a fitted effect of over 65% in size
TGFb COP inh = qHTS for Inhibitors of TGF-b: Hit Validation in HepG2 Cells using COP promoter. HepG2 COP-GFP TGF-b reporter, GFP fluorescence, 18 h; cells stimulated by added recombinant TGF-beta. hit rate 3% among 1,600. shares compounds with TGFb SMAD3 inh. Potency, µM (top dose mostly 46.1 µM), for the others: top-dose activity, negative = inhibition, actives largely listed as inhibitors; also: nearly all actives have a fitted effect of over 70% in size
* = called active by the depositor; i = inactive; ? = inconclusive; · = no result given; [ ] = remark or other dose. Only some compounds are listed: those with a hit (about 2.3% of all), similar ones and a draw of the others. Calls follow the shape of the dose curve; as a rule, active = well fitted curve in the direction sought with a large enough effect; inconclusive = small, poorly fitted or top-dose-only effect, or another doubt; inactive = no such curve, though single readings can be large; an effect the other way counts as inactive or inconclusive. Potency is read from the fitted curve at half-maximal effect.

SMILES | ATXN2 expr inh | TGFb SMAD3 inh | HepG2 tox-1 | S2 tox | TGFb confirm | HepG2 tox-2 | TGFb CCL64 inh | TGFb COP inh
Cc1ccccc1NC(=O)c1ccc(N(Cc2ccccc2)S(C)(=O)=O)cc1 | ? | ? | -66% | · | · | · | · | ·
COc1ccc(COCC(O)CN2CCC(CN3C(=O)c4cccc5cccc(c45)C3=O)CC2)cc1OC (stereo not drawn) | -28% | -21% | -2% | ? | · | · | · | ·
CN(C)c1ncnc2c1ccn2C1OC(CO)C(O)C1O (stereo not drawn) | 1% | 0.22µM* | 0.13µM* | i | 0.23µM* | 1.3µM* | 6.5µM* | 25%
Cc1c(C(=O)N(C)C2CCOC2)cnn1-c1ncc2c(n1)-c1ccccc1CCC2 (stereo not drawn) | · | · | · | i | · | · | · | ·
Nc1cc2[nH]c(=O)c3ccccc3c2cc1[N+](=O)[O-] | -1% | 11µM* | -10% | ? | ? | ? | ? | 71%
CS(=O)(=O)c1ccc(C(=O)OCC(=O)NC23CC4CC(CC(C4)C2)C3)cc1[N+](=O)[O-] | ? | ? | -99% | ? | · | · | · | ·
FC(F)(F)c1nc2ccccc2n2c(-c3ccc(Cl)cc3)nnc12 | -24% | 4.5µM* | -32% | i | 5.2µM* | ? | 12% | 66%
Cc1ccc(O)c(CNCCNCc2cc(C)ccc2O)c1 | ? | ? | -64% | i | · | · | · | ·
Cc1ccc2c(c1)nnn2C1CCN(CC(=O)Nc2ccccc2N2CCOCC2)CC1 | -28% | 10µM* | -48% | ? | ? | ? | ? | 10%
Cc1ccc(C)c(OCCC(=O)Nc2cccc(S(=O)(=O)N3CCCCC3)c2)c1 | -8% | 13µM* | -5% | i | 23µM* | -24% | ? | 6%
CC1(C(=O)Nc2ccccc2Cc2ccccc2)CCN1Cc1ccccc1Cl (stereo not drawn) | ? | 13µM* | -15% | i | 9.2µM* | ? | 16µM* | 56%
OC(CNCC(c1ccc(Cl)cc1Cl)c1c[nH]c2ccccc12)c1ccccc1 (stereo not drawn) | ? | 7.1µM* | -112% | ? | ? | 16µM* | ? | ?
Cc1cccc(C(=O)N[C@H](C(=O)Nc2nnc(C3CC3)s2)C(C)C)c1 | 4% | -6% | -33% | i | · | · | · | ·
O=C(C[C@@H]1C/C=C\C[C@@H](Cc2ccc(F)cc2)C(=O)OC[C@@H](Cc2ccccc2)NC1=O)N[C@H](CO)Cc1ccccc1 | 4% | ? | -34% | i | 3% | 7% | 4% | 0%
CCOc1ccccc1C1NC(c2ccc3c(c2)OCO3)=CC(c2ccccc2O)N1 (stereo not drawn) | · | -23% | -33% | · | · | · | · | ·
O=C(Nc1cccc2ccccc12)c1ccc([N+](=O)[O-])s1 | · | 8.9µM* | 11µM* | i | 16µM* | 26µM* | ? | 50%
C/C(=C\c1ccco1)CN1CCOc2ccc(C(C)(O)COc3ccccc3)cc2C1 (stereo not drawn) | · | · | · | i | · | · | · | ·
CC[C@]12c3[nH]c4cc(-c5ccco5)ccc4c3CCN1C(=O)[C@@H](CC(=O)NCc1cccc(C(F)(F)F)c1)C[C@@H]2C(=O)N1CCN(C(=O)c2ccco2)CC1 | ? | 11µM* | -5% | ? | 4.1µM* | -27% | ? | 18%
O=C(CSc1ccccn1)Nc1ccc(NC(=O)CSc2ccccn2)cc1 | 14% | 1% | 10% | i | · | · | · | ·
Cc1cccc(CS(=O)(=O)c2ncc(Cl)c(C(=O)Nc3c(C)cccc3C)n2)c1 | -18% | 6.3µM* | 10µM* | ? | 4.6µM* | 9.2µM* | 4.6µM* | ?
COc1ccc(-c2sc3ccccc3c2-c2ccc(OCCN(C)C)cc2)cc1 | ? | ? | -97% | ? | · | · | · | ·
Cc1ccc(Cn2nnc3c(=O)[nH]c(C4CCN(S(=O)(=O)c5cc(C)ccc5C)CC4)nc32)cc1 | -3% | 16µM* | -24% | i | 21µM* | -19% | ? | 36%
O=S(=O)(Nc1cccc2cccnc12)c1ccccc1 | 8.9µM* | 7.1µM* | -14% | ? | 23µM* | ? | 12µM* | 36%
O=S(=O)(c1cc(F)ccc1F)N1CCN(c2ncnc3ccccc23)CC1 | · | 13µM* | -39% | i | 8.2µM* | -27% | -15% | -4%
Cc1cccc(CN2CCCC(C(=O)c3ccc4c5c(cccc35)CC4)C2)n1 (stereo not drawn) | -35% | 10µM* | -60% | i | ? | ? | ? | 60%
SMILES | ATXN2 expr inh | TGFb SMAD3 inh | HepG2 tox-1 | S2 tox | TGFb confirm | HepG2 tox-2 | TGFb CCL64 inh | TGFb COP inh
CC1(C)S[C@@H]2[C@H](NC(=O)COc3ccccc3)C(=O)N2[C@@H]1C(=O)OCc1cccc2cccnc12 | · | ? | 10% | · | · | · | · | ·
Cc1ccc(C2(c3ccccc3)NC(=O)N(CC(=O)NCc3ccccc3)C2=O)cc1C (stereo not drawn) | -22% | 11µM* | -28% | ? | 7.3µM* | ? | ? | 42%
COc1cc(Nc2nc(-c3ccccc3)c3cc(C)ccc3n2)cc(OC)c1OC | -11% | 11µM* | -15% | i | 18µM* | ? | -78% | 51%
COc1ccc(C2C3=C(Nc4ncnn42)c2ccccc2CCC3)cc1 (stereo not drawn) | -1% | -31% | -2% | i | · | · | · | ·
COc1ccc(CN2CCOc3ccc(CN4CCC(O)(c5cccnc5)CC4)cc3C2)c(C)c1C | · | · | · | i | · | · | · | ·
COc1ccc(/C(C)=N/Nc2nc3ccccc3nc2C)cc1 | -21% | 7.9µM* | -41% | i | ? | -1% | -13% | 12%
CO[C@H]1C=CO[C@@]2(C)Oc3c(C)c(O)c4c(O)c(c(C=NN5CCN(C)CC5)c(O)c4c3C2=O)NC(=O)C(C)=CC=C[C@H](C)[C@H](O)[C@@H](C)[C@@H](O)[C@@H](C)[C@H](OC(C)=O)[C@H]1C | 0%[18.9 µM] | · | · | · | · | · | · | ·
